These results are taken from the supplement of paper PMC10338343.

Experiment [1] deals with MILI (PIWIL2) piRISC loaded with L1MC piRNA (26 nt). Kind of experiment: pre-steady-state target cleavage rate (min^-1); guide: L1MC piRNA 5'p-UAACUAAAUACUAUGCAAGCUGUAGG; higher = faster piRNA-guided slicing of the target. The method, boiled down: (§1)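 The pre-steady-state cleavage rate was obtained by Cleave-'n-Seq with a burst-and-steady-state fit. A transcribed, DNA-blocked target RNA library (0.1 nM) was mixed with 1 nM active affinity-purified piRISC carrying one synthetic guide, with or without 500 nM GTSF1 partner protein, in HEPES–potassium acetate buffer at 33 °C for 0–8 or 0–960 min. Uncleaved targets were sequenced and normalised to depth and to weakly complementary targets, with three trials pooled and k3 capped at 0.0001 min^-1.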

Experiment [2] deals with EfPiwi piRISC loaded with L1MC piRNA (26 nt). The experiment can be described thus: pre-steady-state target cleavage rate (min^-1); auxiliary factor: 500 nM Ephydatia muelleri Gtsf1; guide: L1MC piRNA 5'p-UAACUAAAUACUAUGCAAGCUGUAGG; MIWI and MILI are mouse PIWI proteins and EfPiwi is from a freshwater sponge; tags in brackets are library labels; higher = faster piRNA-guided slicing of the target. The method, boiled down: as §1
Setting [3] is: auxiliary factor: 500 nM mouse GTSF1.
The mark [4] stands for this setting: auxiliary factor: none (no GTSF1).

± gives the standard deviation.

As to UCCUGGAACACGAUGCAUAGUAUUUAGUUA, the “pre-steady-state target cleavage rate” value is 0.14 ± 0.017 in experiment [1] (setting [3]), 0.00495 ± 0.0023 in experiment [1] (setting [4]) and 0.00377 ± 0.0016 in experiment [2].
Turning to UCCUGGUACUAGCUUGCAUAGUAUUUAGUUA, the “pre-steady-state target cleavage rate” value in experiment [1] (setting [3]) turned out to be 0.068 ± 0.021; in experiment [1] (setting [4]) it was 0.00943 ± 0.003; in experiment [2], 0.00885 ± 0.0038.
For the sequence UCCUCCUACAGCUUGCAUAAUAUUUAGUUA, the “pre-steady-state target cleavage rate” value is 0.292 ± 0.026 in experiment [1] (setting [3]), 0.00352 ± 0.0022 in experiment [1] (setting [4]) and 0.00664 ± 0.0024 in experiment [2].
In the case of UCCUGGAUGUGCUUGCAUAGUAUUUAGUUUA, the “pre-steady-state target cleavage rate” value in experiment [1] (setting [3]) is 0.141 ± 0.015; in experiment [1] (setting [4]) it was 0.00735 ± 0.0032; in experiment [2], 0.00801 ± 0.0032.
For UCCUGGUACAGCUUGCAUAGUAUAAUGUUA the same measures were 0.175 ± 0.036, 0.00565 ± 0.0032 and 0.00312 ± 0.0026.
For UCCUGGUAGAGCUUGGAUAGUAUUUAGUUA the same measures were 0.15 ± 0.0091, 0.00624 ± 0.0029 and 0.004 ± 0.0023.
In the case of UCCUGGAACAGCUUGCAAAGUAUAUAGUUA, the results for the “pre-steady-state target cleavage rate” value in experiment [1] (setting [3]), in experiment [1] (setting [4]) and in experiment [2] were 0.116 ± 0.013, 0.00404 ± 0.0021 and 0.00745 ± 0.0042, respectively.
Consider UCCUGCUACAGCUUGCAUAGUAAUUUAGUUA, for which the “pre-steady-state target cleavage rate” value came out at 0.233 ± 0.023 in experiment [1] (setting [3]), 0.00525 ± 0.0024 in experiment [1] (setting [4]) and 0.00515 ± 0.0024 in experiment [2].
For UCCUGGAACAGCUGGCAUAGUAUUUAGUUA, the “pre-steady-state target cleavage rate” value in experiment [1] (setting [3]) came to 0.17 ± 0.012; in experiment [1] (setting [4]), 0.00801 ± 0.003; in experiment [2] it was 0.00699 ± 0.0026.
In the case of “UCCUGGAUGAGCUUGCAUAGUAUUUAGUUU [g2:g21:cont:t1U]”, the “pre-steady-state target cleavage rate” value in experiment [1] (setting [3]) turned out to be 0.226 ± 0.011; in experiment [1] (setting [4]) it was 0.0146 ± 0.0035; in experiment [2], 0.0356 ± 0.0098.
With UCCUGGAACAGCUUGCAUAGUAUCUAGUUA, the “pre-steady-state target cleavage rate” value in experiment [1] (setting [3]) worked out at 0.213 ± 0.03; in experiment [1] (setting [4]), 0.00512 ± 0.0024; in experiment [2], 0.0068 ± 0.0027.
With UCCUGGAUCAGCAUGCAUAGUUUUUAGUUA, the “pre-steady-state target cleavage rate” value turned out to be 0.0257 ± 0.0092 in experiment [1] (setting [3]), 0.00668 ± 0.0023 in experiment [1] (setting [4]) and 0.00291 ± 0.0027 in experiment [2].
As to UCCUGCUGCAGCUUGCAUAGUAUUUAGUUA, the entries for the “pre-steady-state target cleavage rate” value in experiment [1] (setting [3]), in experiment [1] (setting [4]) and in experiment [2] were 0.331 ± 0.024, 0.00762 ± 0.0024 and 0.0729 ± 0.016, respectively.
On to UCCUGGAACAGCUUGCAAGUAUUUAGUUA, for which the “pre-steady-state target cleavage rate” value in experiment [1] (setting [3]) was 0.141 ± 0.013; in experiment [1] (setting [4]), 0.00614 ± 0.0021; in experiment [2], 0.00284 ± 0.0019.
The corresponding values for UCCUGGAUGAGCUCGCAUAGUAUUUAGUUA are 0.241 ± 0.017, 0.0047 ± 0.0035 and 0.0143 ± 0.0042.
The corresponding values for UCCUGCAACAGGUUGCAUAGUAUUUAGUUA are 0.248 ± 0.022, 0.00771 ± 0.0033 and 0.018 ± 0.0035.
Consider UCCUCCUACAGCUUGCAUAGUAUUCAGUUA, for which the “pre-steady-state target cleavage rate” value in experiment [1] (setting [3]) came out at 0.229 ± 0.034; in experiment [1] (setting [4]), 0.00319 ± 0.0024; in experiment [2], 0.0063 ± 0.0029.
